Source: PubChem
Most compounds without a hit are left out; they make up all but 2.3% or so of the library.
FUS suppressor = qHTS for Suppressors of FUS Proteinopathy: Primary screen using FUS-linked yeast assay | S. cerevisiae FUS-expressing, growth rescue, OD600, 24 h | Potency, µM (doses to about 76.6 µM), actives largely listed as activators | 390,000 compounds, 0.24% hits;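 further: potency means the concentration at half of the fitted maximal effect; plate controls were DMSO vehicle for no effect and reference control for full effect; nearly all actives have a fitted effect of over 55% in size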
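Yeast FUS proteinopathy model; galactose-induced FUS (2%), starting OD 0.005. Cpds in dilution series, 24hr, 30C, 99% humidity. Abs 600 nm growth. Pos ctrl CP55940 (top 92uM final); neg ctrl DMSO.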
TDP43 rescue = qHTS of TDP-43 Inhibitors; TDP-43 expressing yeast growth rescue, BacTiter-Glo, 24 h; Potency, µM (doses to about 46.1 µM), without a hit: at the top dose growth rescue (activation), actives largely listed as activators; 410,000 compounds, 1.8% hits; AID 652104, 2013; further: potency means the concentration at half of the fitted maximal effect; % of control where 0% means no effect; nearly all actives have a fitted effect of over 50% in size
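Luminescence from BacTiter-Glo reports growth of TDP-43-expressing yeast after 24 hr at 30 deg C with compound. Cells were raffinose-pregrown to mid-log, then seeded in galactose medium at OD600=0.02.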
pAkt inh = HTS Assay for Inhibitors of Akt Phophorylation: Primary Screen; Neuro2A IGF-stimulated pAkt S473 HTRF, 20 min; active compounds read low; activity change, % for hits at 50 µM; 360,000 compounds, 0.32% hits; in the data active means activity change below about -80%; inconclusive means mostly about -51% to -80%; further: on the % scale 0 is the no-effect control and ±100 the full control effect
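Neuro2A cells in DMEM with 0.5% FBS, overnight at 37 deg C, given compound at single 50 µM final, then IGF (6 nM final) for 20 min at 37 deg C. Lysed; phospho-Akt Ser473 by HTRF after 24 h, 665/615 ratio.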
aSyn rescue = qHTS of alpha-syn Inhibitors; Yeast expressing alpha-synuclein, growth rescue, BacTiter-Glo, 24 h; Potency, µM (top dose mostly 46.1 µM), without a hit: at the top dose growth rescue (activation), hits mostly activators; 370,000 compounds, 0.14% hits; AID 652106, 2013; further: potency means the concentration at half of the fitted maximal effect; % of control where 0% means no effect; nearly all actives have a fitted effect of over 65% in size
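Rescue of yeast growth: cells expressing toxic alpha-synuclein, induced in galactose at OD600 0.02, incubated with compound 24 h at 30 C. ATP luminescence quantified growth; inhibitors of toxicity appear as activators.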
Abeta rescue = qHTS for compounds that reverse cellular toxicity of Amyloid beta (A-beta) peptide in yeast: Primary Screen. yeast expressing A-beta42, growth rescue, OD600, 48 h; response scale: 0% DMSO, 100% iron-clioquinol control. Potency, µM (series often up to 46.1 µM), actives largely listed as activators. 410,000 compounds, 0.063% hits. AID 1347071, 2019; further: potency means the concentration at half of the fitted maximal effect; nearly all actives have a fitted effect of over 55% in size
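Yeast growth medium received pinned compounds, then yeast cells expressing toxic A-beta were added; plates incubated at 30 C for 48 hr. Growth read as absorbance at 600 nm, normalized to DMSO and equimolar FeCl3 plus clioquinol controls.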
Starred values were filed as active, the others as inactive; [ ] = dose if it differs, or a comment. Unless noted, the call rests on the fitted dose curve; in most records, active means well fitted curve in the direction sought with a large enough effect; inconclusive means small, poorly fitted or top-dose-only effect, or another doubt; inactive means no such curve, though single readings can be large; an effect the other way counts as inactive or inconclusive.

How did Cc1nc2c(-c3ccccc3)c(C)nn2c(C)c1CCC(=O)N1CCN(c2ccccc2)CC1 do in these assays?
FUS suppressor: inactive; TDP43 rescue: 12.6µM*; Abeta rescue: inactive

Results for COc1ccc(-c2csc(C(C)(O)c3ccc(F)c(F)c3)n2)cc1OC (configuration not stated) ?
FUS suppressor: inactive; TDP43 rescue: 22.4µM*; pAkt inh: inactive; aSyn rescue: 9.2%; Abeta rescue: inactive

Results for O=C(COC(=O)/C=C/c1ccco1)NCc1ccco1 ?
FUS suppressor: inactive; TDP43 rescue: 2.5%; pAkt inh: inactive; aSyn rescue: 6.0%; Abeta rescue: inactive

What do the screens show for `Cc1ccc(-c2csc(C(O)(c3ccccc3)C(F)(F)F)n2)cc1C` (configuration not stated)?
FUS suppressor: inactive; TDP43 rescue: -91.9%; pAkt inh: inactive; aSyn rescue: -61.1%; Abeta rescue: inactive

Results for Cc1cccc(CSc2ncccc2C(=O)O)c1 ?
FUS suppressor: inactive; TDP43 rescue: inconclusive; pAkt inh: inactive; aSyn rescue: 0.0%; Abeta rescue: inactive

How did O=C(Nc1ccccc1NC(=O)c1ccco1)c1ccccc1 do in these assays?
FUS suppressor: inactive; TDP43 rescue: -9.8%; pAkt inh: inactive; aSyn rescue: -6.4%; Abeta rescue: inactive

What do the screens show for `CCOc1ccc(NC(=O)Cn2nnc(-c3ccccc3NC(=O)C3CC3)n2)cc1`?
FUS suppressor: inactive; TDP43 rescue: 3.0%; pAkt inh: -126.1%*; aSyn rescue: 2.0%; Abeta rescue: inactive

What do the screens show for `COc1ccc(/C=C2\CCC(C3CCCC3)C2=O)c(OC)c1OC` (configuration not stated)?
FUS suppressor: inactive; TDP43 rescue: -12.1%; pAkt inh: inactive; aSyn rescue: inconclusive; Abeta rescue: inactive

How did COc1ccc(NC2CCN(C3CC(=O)N(c4ccc(F)c(Cl)c4)C3=O)CC2)cc1 (configuration not stated) do in these assays?
FUS suppressor: inconclusive; TDP43 rescue: 6.0%; pAkt inh: inactive; aSyn rescue: -62.3%; Abeta rescue: inactive

Results for O=S(=O)(Nc1cccc2ccccc12)c1cccs1 ?
FUS suppressor: inactive; TDP43 rescue: -2.0%; pAkt inh: inactive; aSyn rescue: 1.7%; Abeta rescue: inactive

Results for CCOc1ccc(-c2[nH]ncc2Oc2ccccc2OCC)c(O)c1 ?
FUS suppressor: inactive; TDP43 rescue: 17.8µM*; pAkt inh: inactive; aSyn rescue: inconclusive; Abeta rescue: inactive

How did O=C(CN1C2CCC1CC(NC(=O)Nc1ccccc1)C2)NCc1ccco1 (configuration not stated) do in these assays?
FUS suppressor: inactive; TDP43 rescue: -2.2%; pAkt inh: -107.5%*; aSyn rescue: -1.2%; Abeta rescue: inactive

How did CCc1cnc2c(c1SCC(=O)Nc1ccc(Cl)cc1)c(=O)n(C)c(=O)n2C do in these assays?
FUS suppressor: inactive; TDP43 rescue: 6.5%; Abeta rescue: inactive

Results for COC(=O)c1ccc2nc(-c3ccco3)c(Cc3ccc(C)cc3)n2c1 ?
FUS suppressor: inactive; TDP43 rescue: 20µM*; pAkt inh: inactive; aSyn rescue: inconclusive; Abeta rescue: inactive

What do the screens show for `Cc1cc(C)c(C#N)c(Sc2nc(C)c([N+](=O)[O-])c(C)c2C#N)n1`?
FUS suppressor: inactive; TDP43 rescue: 20µM*; pAkt inh: inactive; aSyn rescue: -13.7%; Abeta rescue: inactive

Results for O=C(Nc1ccc(C(F)(F)F)cc1)C1CCCN(c2cnccn2)C1 (configuration not stated) ?
FUS suppressor: inactive; TDP43 rescue: 9.1%; Abeta rescue: inactive

How did CCC(C)(C)n1nnnc1C(c1ccc(OC)c(OC)c1)N1CCN(c2ccccc2)CC1 (configuration not stated) do in these assays?
FUS suppressor: inactive; TDP43 rescue: 10.1%; pAkt inh: -105.0%*; aSyn rescue: 1.6%; Abeta rescue: inactive

What do the screens show for `Cc1ccc2c(c1)[C@H]1[C@H](CO2)[C@H](c2ccccc2)[C@]2(C)C(=O)N(Cc3ccc(Cl)cc3)CC(=O)N12`?
FUS suppressor: inconclusive; TDP43 rescue: 25.2%; pAkt inh: inactive; aSyn rescue: 0.1%; Abeta rescue: inconclusive

Results for O=C(CNCc1ccccc1[N+](=O)[O-])N1CCC2(CC1)OCCO2 ?
FUS suppressor: inactive
